Where “and” joins values, the source holds several entries; their conditions need not be identical. Equal values may be shown once. Results filed as inconclusive are left out. Calls of active or inactive are those of the source. Calls follow the shape of the dose curve; as a rule, active = well fitted curve in the direction sought with a large enough effect; inconclusive = small, poorly fitted or top-dose-only effect, or another doubt; inactive = no such curve, though single readings can be large; an effect the other way counts as inactive or inconclusive.
Key:
[1] = tested on: HaCat; assay: Cytotoxic Profiling of Annotated Libraries Using Quantitative High-Throughput Screening (AID 1296008); settings: Five cell lines viability, CellTiter-Glo ATP luminescence, 48-72 h; max response: stronger effect = lower value; also: nearly all actives have a fitted effect of over 60% in size
Procedure, shortened: (§1)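 Cytotoxicity was measured as CellTiter-Glo ATP luminescence, read after 10 min at room temperature. Compound treatment of the cells lasted 48 or 72 hr at 37 degrees Celsius in a qHTS format.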

[2] = tested on: KB-3-1; assay: as above; settings: Five cell lines viability, CellTiter-Glo ATP luminescence, 48-72 h; max response: stronger effect = lower value
Procedure, shortened: as §1

[3] = tested on: NIH3T3; assay: as above; settings: Five cell lines viability, CellTiter-Glo ATP luminescence, 48-72 h; max response: stronger effect = lower value
Procedure, shortened: as §1

[4] = tested on: HACAT; assay: qHTS assay to identify novel small-molecules to repurpose for Merkel cell carcinoma treatment (AID 1296009); settings: MCC and control cell lines, CellTiter-Glo viability, 72 h; at 44.8 µM (top of the series) unless noted; also: nearly all actives have a fitted effect of over 60% in size
Procedure, shortened: (§2)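 72 hr, 37 degree celsius; NPC 8-pt / MIPE 11-pt dose response; compound pinned in DMSO; CellTiter-Glo, 10 min RT, luminescence; normalized to no-cell and DMSO controls.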

[5] = tested on: MCC-13; assay: as above; settings: MCC and control cell lines, CellTiter-Glo viability, 72 h; series mostly up to 46 µM
Procedure, shortened: as §2

[6] = tested on: MKL-1; assay: as above; settings: MCC and control cell lines, CellTiter-Glo viability, 72 h; series mostly up to 46 µM
Procedure, shortened: as §2

[7] = tested on: MKL-2; assay: as above; settings: MCC and control cell lines, CellTiter-Glo viability, 72 h; series mostly up to 46 µM
Procedure, shortened: as §2

[8] = tested on: UISO; assay: as above; settings: MCC and control cell lines, CellTiter-Glo viability, 72 h; series mostly up to 46 µM
Procedure, shortened: as §2

[9] = tested on: WaGa; assay: as above; settings: MCC and control cell lines, CellTiter-Glo viability, 72 h; series mostly up to 46 µM
Procedure, shortened: as §2

[10] = tested on: C33A; assay: Primary qHTS to identify gynecologic anti-cancer compounds using libraries of approved drugs and bioactive compounds (AID 1345084); settings: Gynecologic cancer cell panel viability, ATPlite luminescence, 48 h; series mostly up to 57.5 µM; also: nearly all actives have a fitted effect of over 55% in size
Procedure, shortened: (§3)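 Luminescence from the ATPlite ATP-monitoring reagent indicates viable cell number; lower signal means cytotoxicity. Cells received compound 16 h after seeding and were exposed for 48 h across five concentrations.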

[11] = tested on: CAOV3; assay: as above; settings: Gynecologic cancer cell panel viability, ATPlite luminescence, 48 h; series mostly up to 57.5 µM
Procedure, shortened: as §3

[12] = tested on: CASKI; assay: as above; settings: Gynecologic cancer cell panel viability, ATPlite luminescence, 48 h; series mostly up to 57.5 µM
Procedure, shortened: as §3

[13] = tested on: Es-2; assay: as above; settings: Gynecologic cancer cell panel viability, ATPlite luminescence, 48 h; series mostly up to 57.5 µM
Procedure, shortened: as §3

[14] = tested on: HeLa; assay: as above; settings: Gynecologic cancer cell panel viability, ATPlite luminescence, 48 h; series mostly up to 57.5 µM
Procedure, shortened: as §3

[15] = tested on: Hek293T; assay: as above; settings: Gynecologic cancer cell panel viability, ATPlite luminescence, 48 h, control line for the selectivity index; series mostly up to 57.5 µM
Procedure, shortened: as §3

[16] = tested on: JEG-3; assay: as above; settings: Gynecologic cancer cell panel viability, ATPlite luminescence, 48 h; series mostly up to 57.5 µM
Procedure, shortened: as §3

[17] = tested on: OV90; assay: as above; settings: Gynecologic cancer cell panel viability, ATPlite luminescence, 48 h; series mostly up to 57.5 µM
Procedure, shortened: as §3

[18] = tested on: HEK293T; assay: qHTS assay to identify novel small-molecules to repurpose for Merkel cell carcinoma treatment (AID 1296009); settings: MCC and control cell lines, CellTiter-Glo viability, 72 h; at 44.8 µM (top of the series) unless noted; also: nearly all actives have a fitted effect of over 60% in size
Procedure, shortened: as §2

[19] = tested on: MCC-26; assay: as above; settings: MCC and control cell lines, CellTiter-Glo viability, 72 h; series mostly up to 46 µM
Procedure, shortened: as §2
% is scaled to controls: 0 for no effect and ±100 for the full control effect; potency is read from the fitted curve at half-maximal effect.

OC(CCN1CCCCC1)(c1ccccc1)c1ccccc1
inactive: outcome [1] | max response [2] 16.8% | max response [3] 2.78% | outcome [4] | Potency [5] | Potency [6] | Potency [7] | Potency [8] | Potency [9] | Potency [10] | Potency [11] | Potency [12] | Potency [13] | Potency [14] | Potency [15] | Potency [16] | Potency [17]

Oc1cc(O)c2c(c1)O[C@H](c1ccc(O)c(O)c1)[C@H](O)C2
inactive: max response [1] 4.8% | max response [2] -0.959% | max response [3] -0.255% | outcome [18] | Potency [5] | Potency [19] | Potency [6] | Potency [7] | Potency [8] | Potency [9] | Potency [10] | Potency [12] | Potency [13] | Potency [14] | Potency [15] | Potency [16] | Potency [17]

CCOC(=O)COc1ccc2c(C)c(CCN(CC)CC)c(=O)oc2c1Cl
inactive: max response [1] -12.1% | max response [2] 7.91% | max response [3] 1.29% | outcome [18] | Potency [5] | Potency [19] | Potency [8] | Potency [10] | Potency [11] | Potency [12] | Potency [14] | Potency [15] | Potency [16] | Potency [17]

CNC(=O)CN(CCN(CCN(CC(=O)[O-])CC(=O)NC)CC(=O)[O-])CC(=O)[O-].O.[Gd+3]
inactive: max response [1] -1.56% | max response [2] -5.37% and -4.64% | max response [3] -1.76% | outcome [18] | Potency [5] | Potency [6] | Potency [7] | Potency [8] | Potency [9] | Potency [10] | Potency [12] | Potency [13] | Potency [14] | Potency [15] | Potency [16] | Potency [17]

CCC(C(=O)OCCN(CC)CC)c1ccccc1 (configuration not stated)
inactive: outcome [1] | max response [2] -12.7% | max response [3] -17.3% | outcome [4] | Potency [5] | Potency [19] | Potency [6] | Potency [7] | Potency [8] | Potency [9] | Potency [10] | Potency [12] | Potency [13] | Potency [14] | Potency [15] | Potency [17]

Cc1c(C)n(CCN(C)C)c2ccc(C(=O)OCCN(C)C)cc12
active: Potency [3] 7.5 µM
inactive: outcome [1] | max response [2] 2.08% | outcome [4] | Potency [5] | Potency [19] | Potency [6] | Potency [7] | Potency [8] | Potency [10] | Potency [11] | Potency [12] | Potency [13] | Potency [14] | Potency [15] | Potency [16]

CCCC(=O)O[C@]1(C(=O)CO)CC[C@H]2[C@@H]3CCC4=CC(=O)CC[C@]4(C)[C@H]3[C@@H](O)C[C@@]21C
inactive: max response [1] -4.75% | max response [2] 1.39% | max response [3] -4.28% | outcome [18] | Potency [5] | Potency [6] | Potency [7] | Potency [8] | Potency [9] | Potency [10] | Potency [12] | Potency [13] | Potency [14] | Potency [15] | Potency [16] | Potency [17]

CCOC(=O)[C@H](CCc1ccccc1)N[C@@H](C)C(=O)N1Cc2ccccc2C[C@H]1C(=O)O
inactive: outcome [1] | max response [2] 21.9% | max response [3] -19.6% | outcome [4] | Potency [5] | Potency [10] | Potency [12] | Potency [13] | Potency [14] | Potency [15] | Potency [16] | Potency [17]

CN1CCC(=C2c3ccccc3Sc3ccccc32)CC1
inactive: outcome [1] | max response [2] -16.3% | max response [3] -14.3% | outcome [4] | Potency [5] | Potency [19] | Potency [10] | Potency [12] | Potency [13] | Potency [14] | Potency [15] | Potency [16]
active: Potency [7] 13.3 µM

CCCCCCCCCCCCCCCCCC(=O)OCC(O)CO (configuration not stated)
inactive: max response [1] 4.32% | max response [2] -3.37% | max response [3] 1.82% | Potency [5] | Potency [19] | Potency [6] | Potency [7] | Potency [8] | Potency [9] | Potency [10] | Potency [11] | Potency [12] | Potency [13] | Potency [14] | Potency [15] | Potency [16] | Potency [17]

CC(=O)N/N=C/c1ccc([N+](=O)[O-])o1
active: Potency [7] 6.68 µM | Potency [9] 23.7 µM
inactive: outcome [1] | max response [2] -2.33% | outcome [4] | Potency [19] | Potency [10] | Potency [12] | Potency [13] | Potency [14] | Potency [15] | Potency [16] | Potency [17]

CCOc1ccc(Cc2nccc3cc(OCC)c(OCC)cc23)cc1OCC
inactive: max response [1] -22.8% | max response [2] 1.15% | max response [3] -24.3% | Potency [19] | Potency [11] | Potency [14] | Potency [16]
active: Potency [7] 16.8 µM | Potency [17] 7.08 µM

O=C(N/N=C/c1ccccc1O)c1ccncc1
inactive: max response [1] -6.14% | max response [2] 8.17% | Potency [10] | Potency [11] | Potency [14] | Potency [15] | Potency [16]
active: Potency [3] 16.8 µM | Potency [6] 1.06 µM | Potency [7] 0.75 µM | Potency [8] 0.75 µM | Potency [9] 2.66 µM

COC(=O)C1=C(C)NC(C)=C(C(=O)O[C@@H]2CCCN(Cc3ccccc3)C2)[C@@H]1c1cccc([N+](=O)[O-])c1
inactive: max response [1] -9.72% | max response [2] 7.74% | max response [3] -11.8% and -29.4% | Potency [5] | Potency [6] | Potency [10] | Potency [11] | Potency [12] | Potency [13] | Potency [14] | Potency [15] | Potency [16] | Potency [17]
active: Potency [9] 26.6 µM
